High-throughput results (PubChem)
PglD DTNB – inhibitors of Campylobacter jejuni PglD acetyltransferase | inhibition, % at 12.5 µM | purified PglD enzyme, DTNB colorimetric CoA detection | actives 0.098% (n = 360,000) | AID 602405; in the data active = inhibition above about 16%, passing the limit was not always enough
CDK5 p35 inh – CDK5/p35 (human) kinase inhibition | Q00535+Q15078 | Recombinant CDK5/p35, ADP-Glo luminescence, 60 min | inhibition, % at 10 µM | actives 0.01% (n = 330,000) | AID 488839;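 active = highest replicate inhibition of at least 50% and at least 75% of replicates reaching 50%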;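 also: plate controls were DMSO neutral control for no effect and GW8510 at 10 µM for full effect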
Target sequence (Q00535 whole entry, looked up): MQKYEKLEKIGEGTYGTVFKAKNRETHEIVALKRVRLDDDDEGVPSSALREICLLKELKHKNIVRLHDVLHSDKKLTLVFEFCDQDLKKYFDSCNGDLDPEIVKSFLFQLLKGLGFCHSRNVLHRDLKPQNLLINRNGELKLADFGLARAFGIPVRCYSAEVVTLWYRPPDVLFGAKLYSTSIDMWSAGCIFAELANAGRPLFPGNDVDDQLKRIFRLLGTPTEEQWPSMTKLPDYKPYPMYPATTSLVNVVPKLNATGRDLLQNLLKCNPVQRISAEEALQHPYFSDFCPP
Target sequence (Q15078 whole entry, looked up): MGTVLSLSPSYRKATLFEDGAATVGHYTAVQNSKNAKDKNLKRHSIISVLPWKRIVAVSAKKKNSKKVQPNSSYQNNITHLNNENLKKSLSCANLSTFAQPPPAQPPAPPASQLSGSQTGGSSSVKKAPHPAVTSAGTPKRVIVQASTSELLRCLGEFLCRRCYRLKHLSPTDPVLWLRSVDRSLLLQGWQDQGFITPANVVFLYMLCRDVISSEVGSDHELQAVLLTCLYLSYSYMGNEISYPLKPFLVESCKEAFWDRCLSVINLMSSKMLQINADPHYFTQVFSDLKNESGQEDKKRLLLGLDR
SIRT5 block – sirtuin-5 (human) deacylase inhibition; AID 652115; Q9NXA8; inhibition, % at 15 µM; actives 1.1% (n = 330,000); Purified SirT5, succinyl-peptide AMC, trypsin-coupled fluorescence; in the data active = inhibition above about 15%
dFosB activator – mouse delta FosB homodimer activation; P13346; purified delta FosB, TAMRA-CDK5 oligo fluorescence polarization; percent of positive-control signal above neutral wells; activation, % at 25 µM; actives 0.99% (n = 340,000); AID 493131;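 active = mean activation above about 17%, with every replicate also reaching it, limit read from the data, passing the limit was not always enough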
PvdQ inh – blocks Pseudomonas aeruginosa PvdQ acylase activity | AID 488965 | inhibition, % at 10 µM | purified PvdQ acylase, fluorescence plate reader | actives 0.063% (n = 340,000); in the data active = inhibition above about 30%, passing the limit was not always enough;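 also: 0% = vehicle neutral wells and 100% = reference inhibitor wells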
FGF22 binding – FGF22 (human) thermal shift binding. Q9HCT0. actives 1.5% (n = 340,000). recombinant FGF22 thermal shift, SYPRO orange fluorescence; percent of sucrose octasulfate shift, DMSO zero. activity (Tm shift, normalised), % at 9.99 µM;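 active = mean Tm shift, scaled 0 neutral to 100 positive control, at about 1.3% or above, every replicate too, limit read from the data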
* marks the source's active call; other numbers are inactive results; . = no result shown; ! = not active in a repeat. This is a sample that favours compounds with a hit; in the whole collection about 2.8% have one here.

SMILES	PglD DTNB	CDK5 p35 inh	SIRT5 block	dFosB activator	PvdQ inh	FGF22 binding
COc1ccc(N(C)C(=O)Cc2c(C(=O)O)[nH]c3ccccc23)c(OC)c1	.	-1.0	2.3	2.8	3.6	43.9*
O=C(O)COc1ccc(C(NC(=O)c2c(F)cccc2F)NC(=O)c2c(F)cccc2F)cc1	1.8	-0.3	-3.8	4.1	6.8	-0.1
CCCC(=O)Nc1ccc2c(c1)OC[C@H](C)N(C(=O)c1ccncc1)C[C@H](C)[C@@H](OC)CN(C)C2=O	.	.	.	.	.	-0.6
O=C(NC[C@H]1N[C@H](CO)[C@@H]1c1ccc(-c2cncnc2)cc1)c1ccccc1F	.	.	0.2	.	.	.
Cc1ccccc1OCC(=O)NCCNC(=O)c1ccccn1	0.1	1.0	30.2*	-7.4	-5.3	-0.2
O=S(=O)(c1cccc2cccnc12)N1CCN(c2ccccn2)CC1	-4.3	0.4	1.1	1.8	1.5	42.9*
CCCCCCCCCCOC(=O)Cn1c(COc2ccccc2OC)[n+](C)c2ccccc21	-10.7	1.6	5.9	25.1*	-3.4	-0.6
COC(=O)[C@]1(Cc2ccccc2)N[C@H](CN(C)C(=O)c2ccc(C)cc2)[C@@H]2C(=O)N(C)C(=O)[C@@H]21	2.4	0.3	.	1.0	-17.5	43.4*
COc1cc(CNCCCN2CCOCC2)ccc1OCC(=O)NC(C)(C)C	.	0.5	0.0	-6.8	0.1	43.7*
C[C@H]1CCCCO[C@H](CN(C)CC2CCCCC2)[C@@H](C)CN([C@@H](C)CO)C(=O)c2cc(NC(=O)Nc3ccc(F)cc3)ccc2O1	1.3	.	-7.7	.	.	0.0
O=C(C[C@@H]1C[C@H]2c3cc(NC(=O)Nc4ccc(C(F)(F)F)cc4)ccc3O[C@H]2[C@@H](CO)O1)NCc1ccccn1	-3.9	.	-2.0	.	.	0.0
COc1ccc(NC(=O)Nc2cccc3c2O[C@@H](CN(C)C(=O)Nc2ccccc2)[C@@H](C)CN([C@H](C)CO)C3=O)cc1	.	.	-1.3	.	.	0.0
O=C(C[C@@H]1CC[C@H]2[C@@H](COC[C@H](O)CN2Cc2nccs2)O1)NCc1ccc(-c2ccccc2)cc1	0.4	.	-3.3	.	.	-0.1
CN(C)C(=O)C[C@H]1C[C@H]2c3cc(NS(C)(=O)=O)ccc3O[C@H]2[C@H](CO)O1	1.1	.	-13.6	.	.	0.1
CS(=O)(=O)N(CC(=O)N1CCN(Cc2ccccc2)CC1)c1cccc(F)c1	-1.5	0.5	19.2*	0.6	-14.6	-0.2
COc1ccc2c3c(n(C)c2c1)[C@@H](CO)N(C(C)=O)CC31CN(C(=O)Nc2ccc(F)cc2)C1	.	.	-5.7	.	.	0.0
CCC(=O)NC[C@H]1[C@@H](c2ccccc2)[C@H](CO)N1C(=O)C1CCC1	3.1	.	20.2*	.	.	-1.2
CCN1C(=O)[C@H]2[C@@H](c3ccc(OC)cc3)N3C(=O)CN(CCOC)C(=O)[C@@]3(Cc3ccccc3)[C@H]2C1=O	-4.0	1.2	-6.0	2.0	-8.0	0.2
O=C(CCN1C(=O)/C(=C/c2ccc3c(c2)OCO3)SC1=S)Nc1cccc(C(=O)O)c1	-7.7	0.9	17.3*	-4.4	-18.9	0.1
Nc1ccc(Cl)cc1C(=O)c1ccc[nH]1	-0.8	.	.	.	.	44.1*
O=C(Nc1cccc(C(F)(F)F)c1)c1ccc(-n2cncn2)nc1	.	0.9	12.0	3.6	2.4	43.4*
CO[C@@H]1CN(C)C(=O)c2cc(NS(=O)(=O)c3cn(C)cn3)ccc2OC[C@@H](C)N(CC2CC2)C[C@H]1C	-2.6	.	3.3	.	.	-0.1
CCOC(=O)OC[C@@H]1[C@@H]2NC(=O)N(C)[C@@]1(CO)Oc1ccccc12	.	.	0.7	.	.	-0.1
C[C@@H]1CN([C@H](C)CO)C(=O)c2cc(NS(=O)(=O)c3ccccc3)ccc2O[C@@H](C)CCCCO[C@@H]1CN(C)Cc1ccc(Cl)c(Cl)c1	1.6	.	15.0*!	.	.	0.7
COc1ccc(-c2nc(N)ncc2-c2csc(C)n2)c(O)c1OC	-0.5	-0.1	1.8	-2.9	9.6	43.9*
SMILES	PglD DTNB	CDK5 p35 inh	SIRT5 block	dFosB activator	PvdQ inh	FGF22 binding
COC(=O)c1c(C(C)=O)c(C)n(C)c1C	.	0.5	16.1*	7.6	-14.5	0.1
COc1ccccc1C(=O)Nc1ccc(NC(=O)c2ccco2)cn1	.	1.0	-2.9	-13.2	3.0	0.3
O=C(c1cccc(F)c1)N1CCCC(C(=O)N2CCCCC2)C1 (configuration not stated)	-0.1	-0.4	22.5*	0.4	1.9	-0.1
O=C(CNC(=O)c1ccc2c(c1)OCCO2)N=Nc1c(O)[nH]c2ccccc12	-4.4	-0.4	-3.8	24.2*	-7.1	-0.1
COc1ccccc1-c1ccc2c(c1)O[C@H](CN(C)S(=O)(=O)c1ccc(F)cc1)[C@@H](C)CN([C@@H](C)CO)S2(=O)=O	5.8	.	23.5*	.	.	-0.1
Cc1cc(C(=O)Nc2cccc3c2O[C@@H](CN(C)S(=O)(=O)c2c(C)noc2C)[C@@H](C)CN([C@H](C)CO)C3=O)n(C)n1	-0.5	.	2.8	.	.	0.1
CN1CCN(C(c2ccc(F)cc2)c2ccc3cccnc3c2O)CC1 (configuration not stated)	-3.0	.	.	2.5	-14.4	.
CNC[C@H]1Oc2ccc(NS(C)(=O)=O)cc2CC(=O)N([C@@H](C)CO)C[C@@H]1C	-5.5	.	-3.8	.	.	0.3
Cc1ccc(S(=O)(=O)N[C@@H]2C=C[C@H](CC(=O)N3CCN(c4ccccc4)CC3)O[C@H]2CO)cc1	-0.9	.	2.4	.	.	-0.1
CNC(=O)C[C@H]1CC[C@@H]2[C@H](COc3ccc(NC(=O)Nc4ccccc4)cc3C(=O)N2C)O1	2.9	.	5.3	.	.	-0.1
O=C(O)CCCn1cc(NC(=O)COc2ccccc2)cn1	-0.1	-0.5	-0.7	-0.4	6.3	-0.3
C[C@H]1CN([C@@H](C)CO)C(=O)c2cccc(NC(=O)c3ccc(-c4nccs4)cc3)c2O[C@@H]1CN(C)S(=O)(=O)c1cn(C)cn1	-0.1	.	1.6	.	.	-0.2
COc1ccccc1C(=O)NNC(=O)c1ccccc1F	.	-0.1	-1.3	-5.8	-1.9	43.7*
O=C(Cn1c(NCCO)nc2ccccc21)NCC1CCCO1 (configuration not stated)	-6.9	2.7	-4.5	5.3	-12.8	43.1*
O=C(Nc1ccccc1Cl)c1ccc2c(=O)n3c(nc2c1)CCC3	.	1.2	8.7	-10.1	-17.5	0.3
COc1ccc(OC)c(NC2c3ncccc3C(=O)N2Cc2ccco2)c1 (configuration not stated)	5.3	0.6	16.0*	-2.5	0.9	0.0
COc1ccc(CCNC(=O)COC(=O)CCC(=O)c2ccc(F)cc2)cc1OC	.	-1.8	19.9*	-11.6	-10.1	-0.3
O=C1c2ccccc2C(=O)N1CCN1CCCCC1	.	-0.7	.	-1.2	-5.7	.
C[C@H](O)C#Cc1cnc2c(c1)C(=O)N([C@@H](C)CO)C[C@@H](C)[C@H](CN(C)C(=O)Cc1ccncc1)O2	3.4	.	-0.2	.	.	-0.2
CS(=O)(=O)N1N=C(c2ccco2)CC1c1ccc(Br)cc1 (configuration not stated)	.	-2.6	-4.0	-3.4	-11.9	43.5*
